The source made the active and inactive calls.
Legend:
Albumin (Bos taurus) = Albumin (Bos taurus) (UniProt P02769); test: compounds binding labelled BSA control protein – biochemical, small-molecule microarray, Alexa647 label, 635/667 nm fluorescence, artefact control for SMM control protein annotation, profiling panel (AID 1118); details: BSA-A647 binding, fluorescence 635 nm, higher = more signal;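 further: score merges 667 nm emission intensity and signal-to-noise per printed compound spot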
[1] = probe aXIP binding to arrayed compounds – biochemical, NeuroSMM set, 635/667 nm fluorescence, primary screen (AID 1119); details: small-molecule microarray, higher = more signal, called active from +8 up or from −8 down;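 further: probe is the protein aXip251-270 applied at 1 µg/mL to compound-printed slides; binding of probe to printed compounds measured as 667 nm fluorescence plus signal to noise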
[2] = probe aNOTCH3 binding on compound microarray – biochemical, small-molecule microarray, 635/667 nm fluorescence, primary screen (AID 1120); details: higher = more signal;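 further: probe is a biotin-tagged antibody raised against NOTCH3 rather than NOTCH3 protein; score merges spot fluorescence near 667 nm with spot signal to noise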
[3] = probe aNOTCH2 binding on compound microarray – biochemical, small-molecule microarray, 635/667 nm fluorescence, primary screen (AID 1121); details: higher = more signal;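 further: score merges feature fluorescence read at 667 nm with its signal to noise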
[4] = target: Carbonic anhydrase 2 (Homo sapiens) (UniProt P00918); test: compounds binding carbonic anhydrase 2 – biochemical, small-molecule microarray, Alexa647-labelled CAII, profiling panel (AID 1122); details: CAII-A647 binding fluorescence, higher = more signal
[5] = COS7 lysate on small-molecule microarray, probe aHis, 635 nm (AID 1123); details: COS7 cell lysate, fluorescence, higher = more signal;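 further: z-score combines 667nm fluorescence intensity with signal-to-noise per printed compound spot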
[6] = probe aLAP1 signal on lysate-treated microarray – cell lysate, small-molecule microarray, COS7 lysate, primary screen (AID 1124); details: probe aLAP1, fluorescence, higher = more signal;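 further: lysate comes from COS7 cells expressing LAP1 and is applied at 0.3 µg/mL; score merges spot fluorescence near 667 nm with signal-to-noise over triplicate slides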
Sam68 (KHDRBS1) = test: compounds binding KHDRBS1 protein – biochemical, small-molecule microarray, 635 nm fluorescence, primary screen (AID 1125); details: higher = more signal;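 further: score merges 667 nm channel intensity with signal to noise over triplicate slides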
[7] = test system: Chordin-like protein 2 (CHRDL2); test: compounds binding chordin-like 2 – biochemical, small-molecule microarray, 635 nm fluorescence, primary screen (AID 1126); details: fluorescence 635 nm, higher = more signal;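 further: printed compound slides probed with Chrdl2 protein at 4 µg/mL for 1 h at 4 C; score merges 667 nm emission intensity with signal to noise over three replicate slides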
[8] = target: Concanavalin-A (Canavalia ensiformis) (UniProt P02866); test: compounds binding concanavalin A lectin – biochemical, small-molecule microarray, Alexa647 label, 635 nm, artefact control for SMM control protein annotation, primary screen (AID 1127); details: ConA-A647 binding fluorescence, higher = more signal;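 further: z combines 667 nm emission intensity with signal-to-noise across three replicate slides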
Concanavalin-A (Canavalia ensiformis), sequence (P02866 whole entry, looked up): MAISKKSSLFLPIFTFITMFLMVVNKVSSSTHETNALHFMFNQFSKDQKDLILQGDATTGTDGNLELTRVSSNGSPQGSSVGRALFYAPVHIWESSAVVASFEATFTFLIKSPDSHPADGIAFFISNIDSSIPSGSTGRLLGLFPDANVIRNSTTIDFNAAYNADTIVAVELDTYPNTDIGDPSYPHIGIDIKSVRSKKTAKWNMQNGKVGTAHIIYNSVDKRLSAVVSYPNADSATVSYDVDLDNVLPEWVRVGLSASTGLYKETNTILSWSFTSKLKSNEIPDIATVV

[9] = compounds binding Alexa647 anti-His antibody – biochemical, small-molecule microarray, 635 nm fluorescence, artefact control for SMM control protein annotation, primary screen (AID 1128); details: higher = more signal;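 further: score merges feature fluorescence with signal-to-noise for each printed compound spot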
[10] = test system: Human papillomavirus type 1a E7 protein (residues 1-88); test: HPV1a E7 small-molecule binders, primary screen, biochemical, small-molecule microarray, residues 1-88, 635 nm (AID 1129); details: small-molecule microarray binding, fluorescence 635 nm; higher = more signal
[11] = target: Focal adhesion kinase 1 (Homo sapiens) (UniProt Q05397); test: PTK2 protein binding on printed compound slides – biochemical, small-molecule microarray, 635/667 nm fluorescence, BSA, DTT, primary screen (AID 1130); details: 635 nm fluorescence, higher = more signal;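 further: composite of spot emission at 667 nm and signal to noise over triplicate slides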
Focal adhesion kinase 1 (Homo sapiens), sequence (Q05397 whole entry, looked up): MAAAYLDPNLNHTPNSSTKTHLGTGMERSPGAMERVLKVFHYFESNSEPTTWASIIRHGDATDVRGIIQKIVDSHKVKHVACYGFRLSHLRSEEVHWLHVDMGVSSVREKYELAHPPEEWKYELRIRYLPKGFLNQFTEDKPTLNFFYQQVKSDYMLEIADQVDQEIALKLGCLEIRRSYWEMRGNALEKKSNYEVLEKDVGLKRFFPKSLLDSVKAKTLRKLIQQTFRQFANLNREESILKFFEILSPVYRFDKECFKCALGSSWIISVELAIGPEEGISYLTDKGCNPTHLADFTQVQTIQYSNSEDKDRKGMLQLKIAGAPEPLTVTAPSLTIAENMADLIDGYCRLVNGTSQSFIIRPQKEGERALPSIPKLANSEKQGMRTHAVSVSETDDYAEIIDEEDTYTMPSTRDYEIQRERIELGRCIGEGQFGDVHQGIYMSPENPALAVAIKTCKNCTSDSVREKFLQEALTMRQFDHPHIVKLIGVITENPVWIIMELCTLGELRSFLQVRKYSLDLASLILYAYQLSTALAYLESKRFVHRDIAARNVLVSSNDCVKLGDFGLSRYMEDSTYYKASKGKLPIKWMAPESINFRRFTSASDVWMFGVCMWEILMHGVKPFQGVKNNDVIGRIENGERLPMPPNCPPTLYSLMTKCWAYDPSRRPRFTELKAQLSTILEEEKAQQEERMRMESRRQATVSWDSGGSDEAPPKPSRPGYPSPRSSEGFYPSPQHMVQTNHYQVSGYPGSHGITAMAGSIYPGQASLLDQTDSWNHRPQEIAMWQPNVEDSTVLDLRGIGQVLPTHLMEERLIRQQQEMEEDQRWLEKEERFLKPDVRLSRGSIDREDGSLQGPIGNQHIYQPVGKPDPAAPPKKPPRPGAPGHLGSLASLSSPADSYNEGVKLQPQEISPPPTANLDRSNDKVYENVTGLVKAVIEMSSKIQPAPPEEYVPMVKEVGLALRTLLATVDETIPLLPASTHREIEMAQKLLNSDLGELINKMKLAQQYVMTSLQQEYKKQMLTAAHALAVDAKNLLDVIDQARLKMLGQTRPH

[12] = test system: Fibrinogen (Alexa647-labelled); test: Alexa647-fibrinogen binding to printed small molecules – biochemical, small-molecule microarray, 635/667 nm fluorescence, artefact control for SMM control-protein annotation, profiling panel (AID 1131); details: fibrinogen-A647 binding fluorescence, higher = more signal;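 further: z-score merges 667 nm fluorescence with per-spot signal-to-noise over triplicate slides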
[13] = target: Follistatin (Homo sapiens) (UniProt P19883); test: FST protein binding to printed compounds – biochemical, small-molecule microarray, 635/667 nm fluorescence, primary screen (AID 1132); details: 635 nm fluorescence, higher = more signal
Follistatin (Homo sapiens), sequence (P19883 whole entry, looked up): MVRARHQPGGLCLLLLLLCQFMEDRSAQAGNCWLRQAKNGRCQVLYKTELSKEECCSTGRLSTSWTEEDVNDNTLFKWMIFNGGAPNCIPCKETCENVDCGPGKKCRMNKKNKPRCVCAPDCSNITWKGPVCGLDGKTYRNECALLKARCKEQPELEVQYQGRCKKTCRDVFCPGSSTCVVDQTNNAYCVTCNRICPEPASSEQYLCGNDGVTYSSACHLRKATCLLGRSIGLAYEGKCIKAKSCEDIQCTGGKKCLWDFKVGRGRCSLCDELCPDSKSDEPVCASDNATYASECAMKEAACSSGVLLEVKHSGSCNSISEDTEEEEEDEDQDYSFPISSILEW

[14] = target: Fibroblast growth factor 2 (Homo sapiens) (UniProt P09038); test: basic fibroblast growth factor binding to printed compounds – biochemical, small-molecule microarray, 635/667 nm fluorescence, primary screen (AID 1133); details: FGF2, fluorescence 635/667, higher = more signal
Fibroblast growth factor 2 (Homo sapiens), sequence (P09038 whole entry, looked up): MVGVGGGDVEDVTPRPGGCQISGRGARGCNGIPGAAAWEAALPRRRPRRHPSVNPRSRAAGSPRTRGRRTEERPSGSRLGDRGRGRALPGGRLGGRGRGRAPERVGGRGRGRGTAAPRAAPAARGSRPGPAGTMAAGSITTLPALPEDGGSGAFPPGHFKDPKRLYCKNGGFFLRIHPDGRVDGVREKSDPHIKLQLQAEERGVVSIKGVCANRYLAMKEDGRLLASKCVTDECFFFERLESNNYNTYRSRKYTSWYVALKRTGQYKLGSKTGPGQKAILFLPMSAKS

[15] = JC-1 mitochondrial potential readout, lung cancer cells – cell-based, A549, JC-1 fluorescence, basal, 24 h, 100 nL, profiling panel (AID 1138); details: higher = more signal;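 further: A549 lung adenocarcinoma cells under basal conditions with no added stimulus; test concentration not given here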
Lefty1 = Lefty1 protein binding to printed compounds – biochemical, small-molecule microarray, 635/667 nm fluorescence, primary screen (AID 1139); details: fluorescence 635/667, higher = more signal
[16] = test system: wheat germ agglutinin (Triticum aestivum), Alexa647-labelled; test: Alexa647-WGA lectin binding to printed small molecules – biochemical, small-molecule microarray, 635/667 nm fluorescence, artefact control for SMM control-protein annotation, profiling panel (AID 1140); details: WGA-A647 binding, 635 nm fluorescence, higher = more signal;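 further: score merges 667 nm feature emission with signal to noise over triplicate slides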
[17] = target: Luciferin 4-monooxygenase (Photinus pyralis) (UniProt P08659); test: inhibition of purified Photinus pyralis luciferase – biochemical, luminescence, purified enzyme, 2006 set, primary screen (AID 1141); details: purified firefly luciferase, SteadyGlo luminescence, 30 min; higher = more signal, called active from +8 up or from −8 down;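 further: cell-free assay with purified firefly luciferase at 100 ng per well in PBS; test concentration not given here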
Luciferin 4-monooxygenase (Photinus pyralis), sequence (P08659 whole entry, looked up): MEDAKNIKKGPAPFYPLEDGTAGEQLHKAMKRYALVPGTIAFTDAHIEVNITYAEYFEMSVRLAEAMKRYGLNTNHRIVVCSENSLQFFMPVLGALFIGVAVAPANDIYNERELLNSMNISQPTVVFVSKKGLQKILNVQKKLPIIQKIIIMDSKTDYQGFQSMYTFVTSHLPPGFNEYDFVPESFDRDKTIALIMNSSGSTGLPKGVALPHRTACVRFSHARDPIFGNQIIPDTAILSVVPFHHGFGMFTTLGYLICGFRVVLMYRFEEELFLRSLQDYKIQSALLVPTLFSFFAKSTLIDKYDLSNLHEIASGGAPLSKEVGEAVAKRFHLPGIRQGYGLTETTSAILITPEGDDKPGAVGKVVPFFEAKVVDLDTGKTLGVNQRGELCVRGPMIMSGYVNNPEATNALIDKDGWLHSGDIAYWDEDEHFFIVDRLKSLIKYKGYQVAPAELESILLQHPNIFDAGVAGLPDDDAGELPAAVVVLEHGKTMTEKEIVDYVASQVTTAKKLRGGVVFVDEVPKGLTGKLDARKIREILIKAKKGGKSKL

Albumin (Bos taurus), sequence (P02769 whole entry, looked up): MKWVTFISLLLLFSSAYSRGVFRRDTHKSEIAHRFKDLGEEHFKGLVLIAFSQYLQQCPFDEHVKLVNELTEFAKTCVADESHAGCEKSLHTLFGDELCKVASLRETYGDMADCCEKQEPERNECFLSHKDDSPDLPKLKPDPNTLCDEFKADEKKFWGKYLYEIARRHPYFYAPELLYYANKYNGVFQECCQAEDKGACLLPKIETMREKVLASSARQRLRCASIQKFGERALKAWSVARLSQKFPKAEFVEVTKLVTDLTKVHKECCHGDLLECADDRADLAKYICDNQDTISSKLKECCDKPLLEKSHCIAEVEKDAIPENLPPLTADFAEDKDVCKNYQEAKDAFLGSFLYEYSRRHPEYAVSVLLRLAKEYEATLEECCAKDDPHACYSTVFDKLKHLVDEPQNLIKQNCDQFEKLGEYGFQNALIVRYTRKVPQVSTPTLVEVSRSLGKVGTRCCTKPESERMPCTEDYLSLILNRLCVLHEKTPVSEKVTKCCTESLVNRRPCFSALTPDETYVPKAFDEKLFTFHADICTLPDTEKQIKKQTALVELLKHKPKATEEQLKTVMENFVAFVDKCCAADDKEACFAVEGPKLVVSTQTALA

| Compound | composite z-score (Albumin (Bos taurus)) | composite Z-score [1] | composite z-score [2] | composite z-score [3] | composite z-score [4] | composite z-score [5] | composite z-score [6] | composite z-score (Sam68 (KHDRBS1)) | composite z-score [7] | composite z-score [8] | composite z-score [9] | composite z-score [10] | composite z-score [11] | composite z-score [12] | composite z-score [13] | composite z-score [14] | z-score [15] | composite z-score (Lefty1) | composite z-score [16] | z-score [17] |
| --- | --- | --- | --- | --- | --- | --- | --- | --- | --- | --- | --- | --- | --- | --- | --- | --- | --- | --- | --- | --- |
| COC(=O)[C@@]1(Cc2ccc(F)cc2)[C@H]2c3cc(C(=O)N4CCCC4)n(CCc4c[nH]c5ccccc45)c3C[C@H]2CN1C(=O)c1ccccc1 | 1.11 | -0.263 (inactive) | 0.558 | 0.184 | 0.795 | 3.17 | 1.76 | 1.3 | 0.291 | 0.984 | 1.56 | 1.26 | 1.27 | 0.97 | 0.867 | 0.577 | 0.775 | -0.627 | 0.816 | 2.04 (inactive) |
| O[C@@H](Cc1ccccc1)[C@@H](/C=C/C1CC1)N(CC#Cc1ccccc1)Cc1ccccc1Br | -0.144 | 0.586 (inactive) | -0.218 | -0.171 | -0.0441 | 0.41 | 0.146 | -1.33 | -1.36 | -0.564 | 0.167 | -0.33 | 0.284 | -0.651 | -1.12 | -1.71 | 0.163 | -0.512 | -1.11 | -0.375 (inactive) |
| CCCCC(O)C1C=CC2C(=O)N(C)C(=O)C2N1N(c1ccccc1)c1ccccc1 (stereo not given) | 0.878 | 0.418 (inactive) | 0.183 | 0.0203 | 0.797 | 2.73 | 0.923 | 1.32 | -0.711 | 1.1 | 1.92 | 1.15 | 0.912 | 0.824 | 0.613 | -0.604 | 0.804 | 0.194 | 1.21 | -0.004 (inactive) |
| COC(=O)C1=CC(CCCO)=CC(c2cccs2)N(Cc2cccc(OC(F)(F)F)c2)C=C1C(=O)OC (stereo not given) | 0.935 | 0.387 (inactive) | 0.208 | 0.224 | 0.834 | 1.93 | 0.718 | 1.3 | -0.413 | 1.13 | 1.51 | 1.23 | 2.18 | 0.972 | 1.23 | -0.141 | 1.87 | 0.233 | 1.13 | -1.41 (inactive) |
| O=c1cccc(-c2ccc([N+](=O)[O-])cc2)o1 | -0.293 | 0.46 (inactive) | 0.0692 | -0.154 | 0.365 | 0.403 | 0.633 | 0.795 | 0.075 | -0.549 | 0.504 | 0.963 | 0.21 | -0.301 | 1.28 | 1.05 | -0.233 | 1.4 | 0.301 | 1.68 (inactive) |
| COc1cc2c(cc1O)C=[N+](Cc1sc3ccccc3c1Cl)CC2 | 0.606 | 0.0375 (inactive) | -0.0546 | -0.0658 | 0.742 | 0.491 | 0.361 | -0.291 | 0.496 | 0.968 | 0.505 | 0.0341 | -0.292 | 0.257 | 0.609 | 0.182 | -0.571 | 0.0893 | 0.311 | 0.5 (inactive) |
| COc1ccc([Si](C)(C)[C@@H]2[C@@H](CCO)O[C@]3(C(=O)N(Cc4cccc(NC(=O)[C@H](C)O)c4)c4ccccc43)[C@H]2C)cc1 | 0.6 | 0.234 (inactive) | -0.147 | -0.0984 | 0.51 | 1.61 | 0.523 | 1.31 | -0.083 | 1.01 | 1.76 | 1.2 | 0.642 | 0.694 | 0.393 | 0.957 | -1.52 | 0.486 | 0.743 | -0.355 (inactive) |
| C=CCC(OC(C)=O)[C@@H]1[C@@H](N(Cc2cccc3ccccc23)C(=O)Cc2ccc(F)cc2)c2cc(OCCCO)ccc2N1C(=O)c1ccc2ccccc2c1 (stereo not given in full) | -0.0241 | -0.748 (inactive) | -0.0111 | -0.104 | -0.0968 | 0.0036 | -0.353 | -0.0562 | 0.235 | -0.15 | 0.301 | -0.247 | 0.114 | 0.131 | 0.7 | -0.328 | 1.03 | 0.117 | 0.0096 | 0.739 (inactive) |

Reference: PubChem BioAssay
